From PubChem BioAssay (NCATS)
Results filed as inconclusive are left out. The source made the active and inactive calls. Unless noted, calls follow the shape of the dose curve; as a rule, active = well fitted curve in the direction sought with a large enough effect; inconclusive = small, poorly fitted or top-dose-only effect, or another doubt; inactive = no such curve, though single readings can be large; an effect the other way counts as inactive or inconclusive.

Legend:
[1] = qHTS profiling of the MIPE4 collection as inhibitors of Plasmodium falciparum (3D7) proliferation (AID 743344; call rule not given here;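 also: scaled between DMSO vehicle wells and 0.29 µM artemisinin as full inhibition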); details: P. falciparum 3D7 in erythrocytes, SYBR Green DNA fluorescence, 72 h; at 28.5 µM unless noted
Summary of the method: (§1)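 Erythrocytes infected with P. falciparum (0.3% parasitemia, 2.5% hematocrit) incubated with compounds 72 h at 37 C, 5% CO2. Lysis with saponin/Triton buffer containing SYBR Green I, overnight at room temperature in the dark; DNA fluorescence (485/535 nm) normalised to 0.29 uM artemisinin and DMSO.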

[2] = qHTS profiling of the MIPE4 collection as inhibitors of Plasmodium falciparum (DD2) proliferation (AID 743345; call rule not given here); details: P. falciparum Dd2 in erythrocytes, SYBR Green DNA, 72 h; at 28.5 µM unless noted
Summary of the method: as §1

[3] = qHTS profiling of the MIPE4 collection as inhibitors of Plasmodium falciparum (HB3) proliferation (AID 743347; call rule not given here;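 also: plate controls were DMSO vehicle wells for no effect and artemisinin wells for full effect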); details: P. falciparum HB3 in erythrocytes, SYBR Green DNA, 72 h; at 28.5 µM unless noted
Summary of the method: as §1

[4] = High-throughput drug toxicity screening in the BPDCN cell line Gen2.2 (AID 1224824; call rule not given here;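 also: cells exposed to compounds for 48 h before reading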); details: Gen2.2 BPDCN cells; at 45.8 µM (top of the series) unless noted
Summary of the method: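 Gen2.2 cells (500/well) in phenol red-free RPMI with 10% FBS were exposed to compounds for 48 h at 37 °C, 5% CO2. Viability was read by CellTiter-Glo luminescence and normalized to DMSO (100%) and 9.2 uM bortezomib (0%).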

[5] = High-throughput drug toxicity screening in the BPDCN cell line Cal-1 (AID 1224825; call rule not given here); details: Cal-1 BPDCN cell viability, qHTS; at 45.8 µM (top of the series) unless noted
Summary of the method: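 Cal-1 cells, 500 per well in phenol-red-free RPMI with 10% FBS, exposed to compounds for 48 hours at 37C, 5% CO2. Viability read by CellTiter-Glo luminescence; percent activity normalized to DMSO (100%) and 9.2 uM bortezomib final (0%).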

[6] = qHTS assay for measurement of the activity of small molecule inhibitors on Zika virus induced Caspase-3 activity in human iPSC derived neural progenitor cells (hNPCs) (AID 1224857); also: % of control where 0% means no effect; nearly all actives have a fitted effect of over 65% in size
Summary of the method: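 Percent inhibition of virus-induced caspase-3/7 luminescence (Caspase-Glo), scaled between uninfected cells and Zika-infected cells. hNPCs received compound 1 hr before ZIKV at 2 FFU/cell, with 6 hours infection at 37 C.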

[7] = qHTS assay for measurement of the activity of small molecule inhibitors on Zika virus induced Caspase-3 activity in human astrocytoma cells (AID 1224859);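 also: plate controls were ZIKV-infected untreated cells for no effect and uninfected cells for full effect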
Summary of the method: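 Luminescent caspase-3/7 read-out (30 min reagent, room temperature) in human SNB-19 cells infected 6 h with ZIKV (2 FFU/cell) after 1 h compound pre-incubation; Data were normalised to uninfected and infected wells.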

[8] = qHTS Screen of the MIPE 4.0 Collection Against Ewings Sarcoma (EW8) (AID 1259255); also: nearly all actives have a fitted effect of over 35% in size; also: potency is read from the fitted curve at half-maximal effect;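 as to viability: 100% = DMSO-treated cells and 0% = medium-only wells without cells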
Summary of the method: (§2)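 Log-phase cells in RPMI with 5% FBS attached for 4 h, then received compounds as a titration for 48 h at 37C, 5% CO2. Viability was read by CellTiter-Glo luminescence and normalized to DMSO and no-cell wells.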

[9] = qHTS assay to identify small molecule inhibitors of chordoma cells - UCH-1 (AID 1259355); also: % is scaled to controls: 0 for no effect and ±100 for the full control effect; nearly all actives have a fitted effect of over 55% in size
Summary of the method: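 Cells (800/well) were seeded and left overnight at 37 C, 5% CO2, then treated with drugs at 15 concentrations plus a combination mix of auranofin, camptothecin, doxorubicin, rubitecan and topotecan. Viability after 48hr was read by CellTiter-Glo luminescence.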

[10] = qHTS assay to identify small molecule inhibitors of chordoma cells - UCH-2 (AID 1259356); also: % is scaled to controls: 0 for no effect and ±100 for the full control effect
[11] = qHTS Screen of the MIPE 4.0 Collection Against Ewings Sarcoma (TC32) (AID 1259256); also: nearly all actives have a fitted effect of over 45% in size; also: potency is read from the fitted curve at half-maximal effect
Summary of the method: as §2

[12] = qHTS profiling of the MIPE4 collection as inhibitors of Plasmodium falciparum (DD2) proliferation (Rep 2) (AID 743346; call rule not given here); details: P. falciparum Dd2 in erythrocytes, SYBR Green DNA, 72 h; at 28.5 µM unless noted
Summary of the method: as §1

[13] = qHTS Screen of the MIPE 4.0 Collection Against Ewings Sarcoma (TC71) (AID 1259253); also: potency is read from the fitted curve at half-maximal effect; nearly all actives have a fitted effect of over 40% in size
Summary of the method: as §2

[14] = qHTS profiling for inhibitors of Plasmodium falciparum (HB3) proliferation (AID 743324); details: Plasmodium falciparum HB3 blood-stage proliferation; at 28.7 µM (top of the series);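 also: 100% = DMSO vehicle wells and 0% = artemisinin-treated control wells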
Summary of the method: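 P. falciparum HB3 grown in erythrocytes (0.3% parasitemia, 2.5% hematocrit final) with compound for 72 h at 37 C, 5% CO2. Parasite DNA detected by SYBR Green after saponin/triton lysis overnight; normalized to 0.29 uM artemisinin and DMSO.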

[15] = Identifying Small Molecule Inhibitors of Pancreatic Cancer Stem Cells (SN12C, Adherent) (AID 1259358);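 also: cell survival measured after 48 h of compound exposure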; also: potency is read from the fitted curve at half-maximal effect
Summary of the method: (§3)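 Spheroids grown 14 days in stem cell media on hydrogel-coated nonadherent plates; 2D lines seeded directly. Compounds added after 4 h attachment, 48 h at 37C, 5% CO2; CellTiter-Glo luminescence normalized to DMSO (no inhibition) and no-cell wells (full inhibition).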

[16] = Identifying Small Molecule Inhibitors of Pancreatic Cancer Stem Cells (A278, Adherent) (AID 1259361); also: nearly all actives have a fitted effect of over 35% in size;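 as to viability (% of control): 100% = DMSO-treated cells and 0% = cell-free media-only wells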
Summary of the method: as §3

Structure (SMILES)	parasite growth, % of DMSO control [1]	parasite growth remaining, % of DMSO control (lower = more inhibition) [2]	growth, % of control [3]	cell viability, % of control (lower = more cytotoxic) [4]	viability (% of control) [5]	Potency [6]	Potency [7]	Potency [8]	Potency [9]	outcome [10]	Potency [11]	parasite growth, % of control (lower = inhibition) [12]	Potency [13]	remaining proliferation (% of control), lower = more inhibition [14]	Potency [15]	IC50 (viability decrease) [16]
Cc1cnc(C(=O)O)c[n+]1[O-]	97%	104%	66.8%	174%	105%	inactive	inactive	inactive	inactive	inactive	–	–	–	–	–	–
O=C(NC1CCOCC1)c1ccc(-c2cc(-c3cn[nH]c3-c3ccccn3)ccn2)cc1	–	82.7%	47.3%	724%	131%	inactive	inactive	inactive	–	–	inactive	–	–	–	–	–
COc1ccc(-n2c(C)c([N+](=O)[O-])c3ccc(O)cc32)cc1	80.7%	78.7%	34.7%	46.7%	96.3%	inactive	inactive	–	–	–	26.4 µM (active)	45.7%	16.6 µM (active)	–	–	–
Nc1ncnc2c1nc(Cl)n2[C@@H]1O[C@H](CO)[C@@H](O)[C@@H]1O	187%	–	125%	6.19%	9.15%	inactive	inactive	–	–	–	20.9 µM (active)	43.2%	26.4 µM (active)	–	–	–
Cc1c(O)cccc1C(=O)N[C@@H](CSc1ccccc1)[C@H](O)CN1C[C@H]2CCCC[C@@H]2C[C@@H]1C(=O)NC(C)(C)C	10.1%	–	–	66.8%	4.13%	inactive	inactive	23.5 µM (active)	–	–	–	37.7%	20.9 µM (active)	–	–	–
CO[C@@H](C(=O)N1Cc2[nH]nc(NC(=O)c3ccc(N4CCN(C)CC4)cc3)c2C1)c1ccccc1	6.06%	12.3%	–	134%	6.89%	inactive	inactive	0.0935 µM (active)	–	–	0.0662 µM (active)	10.5%	–	7.25%	0.743 µM (active)	0.0935 µM (active)
Clc1ccc(-c2nc3sccn3c2C=NOCc2ccc(Cl)c(Cl)c2)cc1	30.7%	51.5%	43.2%	111%	116%	inactive	inactive	inactive	–	–	–	–	–	103%	inactive	inactive
CCS(=O)(=O)N1CC(CC#N)(n2cc(-c3ncnc4[nH]ccc34)cn2)C1	–	–	–	134%	17.5%	–	–	–	–	–	–	–	–	–	–	–
Nc1ncnc2ccccc12	84.9%	98.4%	77%	145%	100%	inactive	inactive	inactive	–	–	inactive	–	–	–	–	–
